Sampled rows, rich in hits. Any-hit rate of the full collection: about 2.7%.
GLP1R ag = GLP-1 receptor (human) agonism | AID 624172 | HEK293 GLP-1R CRE-luciferase, luminescence, 4-6 h; cells express a hypersensitive GLP-1R form | 0.007% of 380,000 active | P43220 | Potency, µM (series often up to 45.6 µM), inactives show at the top dose activation, most hits filed as activators; note: % of control where 0% means no effect
rTrxR1 inhibitor = inhibitors of rat thioredoxin reductase 1; 1% of 390,000 active; AID 588453; recombinant rTrxR1, NADPH fluorescence consumption, selenite substrate; O89049; Potency, µM (series often up to 114 µM), for inactives: top-dose activity change, negative = inhibition, usual class: inhibitors; note: % is set by controls: 0 for no effect and ±100 for the full control effect; nearly all actives have a fitted effect of over 65% in size
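Rat TrxR1 (90 nM in the dispensed reagent) was pre-reduced with 400 uM NADPH for 5 min at room temperature, then incubated with compound for 15 min. After 400 uM selenite was added, NADPH fluorescence (Ex 340/Em 450 nm) was followed for 8 min.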
mIDH1 inhibitor = inhibitors of human mutant IDH1 R132H. IDH1-R132H enzyme, NADPH consumption, diaphorase/resazurin fluorescence. Potency, µM (highest dose often 76.6 µM), inactives show at the highest dose activity change, negative = inhibition, most hits filed as inhibitors. 0.093% of 390,000 active. O75874; note: % is set by controls: 0 for no effect and ±100 for the full control effect; nearly all actives have a fitted effect of over 65% in size
Target sequence (O75874 whole entry R132H, stated change not applied): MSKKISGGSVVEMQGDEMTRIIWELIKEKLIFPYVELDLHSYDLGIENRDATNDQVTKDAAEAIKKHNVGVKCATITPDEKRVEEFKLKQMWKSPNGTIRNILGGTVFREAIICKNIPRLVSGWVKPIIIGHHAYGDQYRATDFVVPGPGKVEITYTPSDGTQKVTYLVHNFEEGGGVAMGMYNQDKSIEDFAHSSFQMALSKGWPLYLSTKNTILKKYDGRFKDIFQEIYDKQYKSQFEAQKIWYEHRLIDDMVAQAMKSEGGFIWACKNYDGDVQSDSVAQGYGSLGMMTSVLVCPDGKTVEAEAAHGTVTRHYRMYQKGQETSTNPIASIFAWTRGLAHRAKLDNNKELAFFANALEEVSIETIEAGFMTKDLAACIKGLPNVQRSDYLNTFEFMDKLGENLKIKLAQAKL
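IDH1-R132H (0.5 ug/mL dispensed) in pH 7.5 Tris buffer was preincubated 30 min with compound, then given a substrate mix of 0.016 mM NADPH and 2 mM alpha-KG for 80 min at room temperature; remaining NADPH was read by diaphorase/resazurin fluorescence.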
TrxR1 substrate = is turned over as a substrate by rat TrxR1 | AID 588456 | Potency, µM (series often up to 114 µM), for inactives: at the top dose activity change, negative = substrate turnover | O89049 | purified TrxR1 substrate turnover, NADPH consumption readout | 0.01% of 390,000 active; note: % is set by controls: 0 for no effect and ±100 for the full control effect; nearly all actives have a fitted effect of over 50% in size
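Rat TrxR1, dispensed at 90 nM, was prereduced with 400 uM NADPH (final) for 5 min at ~22 deg C, then incubated with compound 15 min before 400 uM selenite. A first-read NADPH fluorescence drop versus no-compound background flagged substrates.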
GLP-1R inv ag = GLP-1 receptor (human) inverse agonism | P43220 | HEK293 GLP-1R CRE-luciferase, luminescence, 24 h; GLP-1R form is constitutively active | AID 624417 | 1.6% of 410,000 active | Potency, µM (series often up to 38.3 µM), for inactives: top-dose activity change, negative = inhibition, hits mostly inhibitors; note: % is set by controls: 0 for no effect and ±100 for the full control effect; nearly all actives have a fitted effect of over 55% in size
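HEK293 cells stably co-expressing a cAMP-responsive luciferase reporter and constitutively active GLP-1R were seeded, incubated 12 h, then exposed to compounds for 24 h at 37 C. Luminescence was read 12 min after detection reagent; inverse agonists lower signal.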
GLP1R cytotox = cytotoxic in the GLP-1 receptor inverse agonist counter-screen; Potency, µM (titrated, usually from 38.3 µM), for inactives: at the highest dose activity change, negative = inhibition, most hits filed as inhibitors; 0.13% of 410,000 active; AID 624418; HEK293 cAMP-luciferase reporter cells, luminescence, 24 h;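 note: loss of luciferase light is scored as toxicity; % is set by controls: 0 for no effect and ±100 for the full control effect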
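To flag toxic compounds, the library was rerun on cells for 24 hr at 37 deg C and 5% CO2. Viability-linked luminescence was captured 12 min after adding luciferase detection reagent.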
* = called active by the depositor; ? = inconclusive; / = no result given; [ ] = another dose, or the depositor's remark. Calls come from the whole dose curve; as a rule, active = well fitted curve in the direction sought with a large enough effect; inconclusive = small, poorly fitted or top-dose-only effect, or another doubt; inactive = no such curve, though single readings can be large; an effect the other way counts as inactive or inconclusive. Potency is the fitted concentration of half-maximal effect.

SMILES	GLP1R ag	rTrxR1 inhibitor	mIDH1 inhibitor	TrxR1 substrate	GLP-1R inv ag	GLP1R cytotox
O=c1c2cc(N3CCOCC3)ccc2[nH]c(=S)n1Cc1ccco1	9%	10µM*	-3%	4%[57.1 µM]	131%	-2%
COc1ccc(C)cc1NC(=O)C1CCN(S(=O)(=O)c2ccc3[nH]c(=O)oc3c2)CC1	/	19%[57.1 µM]	-15%	1%[57.1 µM]	2%	2%
COc1cc(/C=C/C(=O)c2ccccc2O)cc(OC)c1OC	-5%	50µM*	-6%	-10%	-19%	4%
CCN(CC1COc2ccccc2O1)C(=S)Nc1ccccc1 (stereo unspecified)	-1%	7%	0%	-6%	0%	-9%
O=c1[nH]c2c(s1)C(c1ccccc1)C1C3CCC(C3)C1S2 (stereo unspecified)	0%	-11%	-7%	-9%	6.3µM*	41%
COc1cccc(Sc2nc(N(C)C)ncc2S(=O)(=O)c2ccc(Cl)cc2)c1	/	19%	/	6%	/	/
CCCCCCCCNS(=O)(=O)CCNC1CC1	7%	45µM*	-1%	-5%	-18%	0%
COc1ccc(N2CCC(CNC(=O)Nc3ccc(C)c(C)c3)C2)cc1 (stereo unspecified)	-1%	-13%	7%	-3%	6.3µM*	3%
CCOC(=S)SCC(=O)Nc1nc(-c2ccccc2)cs1	-3%	0%	6%	-2%	0%	?
COc1ccccc1N(C)S(=O)(=O)c1ccc(C(=O)OCC(=O)N(C)c2ccccc2)cc1	5%	4%	4%	1%	3.2µM*	-1%
Cc1coc2cc3oc(=O)c(CC(=O)N4CCCCC4)c(C)c3cc12	/	7%	2%	2%	11%	8%
CC(C)(C)NC(=O)C(c1c[nH]c2ccccc12)N(C(=O)Cn1nnc(-c2ccc(Cl)cc2)n1)c1ccccc1F (stereo unspecified)	-22%	-1%	1%	-1%	5µM*	-19%
CCN(CC)c1ccc(NC(=O)c2cc(S(=O)(=O)N3CCc4ccccc43)cn2C)c(C)c1	/	8%	-4%	5%[11.4 µM]	1%	-4%
C=C(C)C1(O)OC(=O)C=C1OC (stereo unspecified)	-5%	14µM*	4%	5%	3%	-7%
Cc1ccc(SCC(=O)Nc2ccc3oc(-c4cccc(Cl)c4)nc3c2)cc1	/	25%	/	12%	21%	-8%
COc1ccc(C(CNC(=O)c2cccc(NS(=O)(=O)c3ccccc3)c2)N(C)C)cc1 (stereo unspecified)	7%	-10%	3%	-5%	-21%	-4%
CN(C)S(=O)(=O)c1cccc(NC(=O)COC(=O)c2cc(-c3cccc(Br)c3)nc3ccccc23)c1	-25%	19%	-2%	16%	10µM*	-9%
Cc1cc2ccccn2c1C(=O)c1cccc([N+](=O)[O-])c1	15%	23%[57.1 µM]	15%	12%[57.1 µM]	?	-16%
O=C(NC(=S)NC1CCCC1)c1ccccc1	11%	?	-7%	-7%	-7%	-29%
O=C(NCCc1ccc(O)c(O)c1)C1COc2ccccc2O1 (stereo unspecified)	6%	45µM*	-4%	4%	10%	-8%
CS/C(Nc1cc(Cl)ccc1Cl)=C(/C#N)C(=O)c1ccco1	-4%	?	5%	-7%[57.1 µM]	6.3µM*	-5%
Cc1c(Br)c([N+](=O)[O-])nn1CC(=O)N1CCN(C23CC4CC(CC(C4)C2)C3)CC1	2%	-2%	2%	-12%	10µM*	-16%
CCOc1ccc(NC(=O)CSc2ncc3c(n2)-c2ccccc2N(Cc2ccccc2C)S3(=O)=O)cc1	/	13%[57.1 µM]	-12%	3%[57.1 µM]	4%	2%
CCSc1ncc(Cl)c(C(=O)Nc2sc3c(c2C(=O)OC)CCCC3)n1	/	32%	/	4%	/	/
O=C(NC1CCCC1)C(c1ccncc1)N(C(=O)c1csnn1)c1ccccc1 (stereo unspecified)	1%	11%	-2%	3%[57.1 µM]	0%	-3%
SMILES	GLP1R ag	rTrxR1 inhibitor	mIDH1 inhibitor	TrxR1 substrate	GLP-1R inv ag	GLP1R cytotox
O=C(CSc1nnc(-c2ccncc2)n1Cc1ccco1)c1ccc(Cl)cc1	4%	32µM*	2%	8%	-22%	5%
COc1cc(OC)c(NC(=O)CC(C)S(=O)(=O)c2ccc3c(c2)NC(=O)CO3)cc1Cl (stereo unspecified)	/	13%	-16%	-1%	10%	-11%
CN1CCN(c2cc3c(cc2F)c(=O)c(C(=O)O)cn3-c2ccc(F)cc2)CC1	-4%	/	/	/	/	/
O=C(CCCN1CCN(c2ccccc2)CC1)c1ccc(F)cc1	-3%	/	10%	/	13%	-10%
Cc1ccc(C)c(C(=O)Cn2ncc(Cl)c(Cl)c2=O)c1	-29%	?	7%	1%	0%	10µM*
O=c1c2sc3ccccc3c2n(Cc2ccccc2)c(=O)n1CCc1ccccc1	0%	17%	1%	9%	5%	-8%
CCS(=O)(=O)c1oc(-c2ccc(F)cc2)nc1S(=O)(=O)c1ccc(Br)cc1	/	0.56µM*	-24%	8%	-7%	-3%
CCn1c(=O)c2sccc2n2c(CCCC(=O)N3CCN(c4ccc(F)cc4)CC3)nnc12	/	-2%	-11%	-7%	-5%	-4%
COc1cc(S(=O)(=O)NCCOC23CC4CC(CC(C4)C2)C3)c(OC)cc1Cl	7%	-5%	6%	-4%	0%	5%
COc1cc(N(C)C)c(OC)cc1C=O	/	-14%	/	-11%	/	/
O=C(C1=C(O)C(=O)N(CCN2CCOCC2)C1c1ccc(Br)cc1)c1cc2ccccc2o1 (stereo unspecified)	-8%	10%	-11%	-7%	8%	1%
CCCCc1nc(NCCNC(=O)c2ccco2)c(C#N)c2c1CSC(C)(C)C2	12%	50µM*	-3%	77%	-2%	-39%
C/C(CC(=O)Nc1ccc(C)c(Cl)c1)=N\NC(=O)c1ccncc1	6%	-51%	3%	-1%[57.1 µM]	10µM*	11%
COc1ccc2c(=O)c3c(=O)n(Cc4ccco4)c(-c4ccco4)nc3oc2c1	3%	14µM*	0%	-2%	0%	?
Cc1c(CC(=O)NCc2ccc(F)cc2)c(=O)oc2cc(O)c(Cl)cc12	/	79µM*	5%	893%	11%	2%
COc1ccc(CCNC(=O)c2nc(-c3ccc(Cl)cc3)n3c2CCCCC3)c(OC)c1	/	13%	-2%	-2%	-9%	1%
Cc1ccc(C(C)C)c(OCCNC(=O)c2cncc(Br)c2)c1	-3%	9%	3%	-6%	10µM*	26%
Cc1ccc(NC(=O)Cn2nc(-c3ccccc3)nc(Cc3ccc(Cl)cc3)c2=O)cc1	/	14%[57.1 µM]	-12%	0%[57.1 µM]	-5%	3%
Cc1ccc(C(c2sc3nc(C)nn3c2O)N2CCN(c3ccccc3F)CC2)cc1 (stereo unspecified)	-7%	-10%	9%	-13%	8.9µM*	-16%
